Assay results taken from PubChem BioAssay AID1159580 (chemical genetic matrix, 2015).
The campaign covered roughly 5,500 compounds. About 2,000 (36%) were called active. Not shown: some 18% with an inconclusive outcome. Cut-off read from the data, not from the text of the source: active = normalized growth mostly below about 0.91 (no sharp cut-off); inconclusive = no clear call, values can overlap the other calls; inactive = mostly above about 0.92. The list shows a part of the results.

Assay: chemical genetic growth profiling, strain panel (AID 1159580);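 note: tested at 20 µM; growth read once vehicle control cultures reached saturation at 30 °C; 1 = growth at the plate median or of vehicle wells; lower values mean less growth of the strain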
Conditions: S. cerevisiae deletion strains, growth OD

Measured: normalized growth

CC(C)CCCC(C)C1CCC2C3CC[C@H]4C[C@H](O)CC[C@]4(C)C3CC[C@]12C (stereo partly drawn)
inactive: locus YHR030C, strain SLT2, active compounds read low 0.98 | locus YHR079C, strain IRE1, active compounds read low 0.985 | locus YJL095W, strain BCK1, active compounds read low 0.992 | locus YJR066W, strain TOR1, active compounds read low 0.919 | locus YLR113W, strain HOG1, active compounds read low 0.985 | locus YNL183C, strain NPR1, active compounds read low 0.916 | locus YOR231W, strain MKK1, active compounds read low 0.991 | locus YPL256C, strain CLN2, active compounds read low 0.981
